Hits are enriched below; roughly 10% of the tested compounds scored in any of these assays.
KB-V1 cytotox = qHTS assay for MDR1-selective chemotherapeutics: Primary screen using the drug-selected MDR subline cells KB-V1. hit rate 3.4% among 400,000. KB-V1 MDR cells viability, CellTiter-Glo, 72 h. Potency, µM (top dose mostly 46.1 µM), most hits filed as cytotoxic; also: nearly all actives have a fitted effect of over 60% in size
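Following 72 h at 37 degrees C with compound, KB-V1 cell viability was read by CellTiter-Glo luminescence, medium being phenol-red-free DMEM plus 10% FBS; concentration-response parameters came from normalized, curve-fitted qHTS data.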
SW480 rereplic = A quantitative high throughput screen for small molecules that induce DNA re-replication in SW480 colon adenocarcinoma cells | Potency, µM (series often up to 46.1 µM), usual class: activators | hit rate 1.8% among 340,000 | SW480 DNA re-replication, Hoechst DNA content imaging, 48 h; also: nearly all actives have a fitted effect of over 55% in size
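Per well, 250 cells were exposed to pinned compound for 48 hr. Nuclear DNA was visualised with Hoechst (40 min, 37 C) and total object intensity recorded by fluorescence scanning.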
VP16 counter = VP16 counterscreen qHTS for inhibitors of ROR gamma transcriptional activity; Drosophila S2 Gal4-VP16 UAS-luciferase, luminescence, 20 h; Potency, µM (highest dose often 53.6 µM), actives largely listed as inhibitors; hit rate 3.5% among 310,000; AID 2546, 2010;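 also: Gal4-VP16 expression switched on by copper sulfate through the metallothionein promoter; nearly all actives have a fitted effect of over 50% in size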
RORgamma inh = qHTS for inhibitors of ROR gamma transcriptional activity. hit rate 5.4% among 310,000. Drosophila S2 Gal4-RORgamma UAS-luciferase reporter, 20 h. AID 2551, 2010. Potency, µM (top dose mostly 53.6 µM), most hits filed as inhibitors. Nuclear receptor ROR-gamma (Mus musculus), P51450; also: nearly all actives have a fitted effect of over 60% in size
Target sequence (P51450 whole entry, looked up, the tested form may be a part): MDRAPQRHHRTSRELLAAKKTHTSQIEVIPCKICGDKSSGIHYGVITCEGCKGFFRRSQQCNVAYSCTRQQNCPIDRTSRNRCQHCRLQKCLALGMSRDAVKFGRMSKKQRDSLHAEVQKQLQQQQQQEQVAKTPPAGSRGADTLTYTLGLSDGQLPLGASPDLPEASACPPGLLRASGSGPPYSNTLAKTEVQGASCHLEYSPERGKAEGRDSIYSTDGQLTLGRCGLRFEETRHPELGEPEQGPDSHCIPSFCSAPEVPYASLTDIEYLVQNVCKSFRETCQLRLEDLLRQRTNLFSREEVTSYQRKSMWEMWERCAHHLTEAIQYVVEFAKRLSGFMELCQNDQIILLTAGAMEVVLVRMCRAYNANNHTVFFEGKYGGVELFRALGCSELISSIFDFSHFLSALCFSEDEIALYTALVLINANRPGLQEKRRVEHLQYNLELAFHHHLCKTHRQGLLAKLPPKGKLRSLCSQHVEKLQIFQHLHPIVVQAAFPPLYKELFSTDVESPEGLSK
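Luciferase reporter read in Schneider cells carrying Gal4-RORγ (mouse) and UAS-Photinus luciferase; cells given compound 1 h before 700 uM copper sulfate induction, then incubated 20 h at ambient temperature.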
MCF10A rerep = A quantitative high throughput screen for small molecules that induce DNA re-replication in MCF 10a normal breast cells; MCF 10A DNA re-replication, Hoechst nuclear intensity, 48 h; Potency, µM (top dose mostly 46.1 µM), most hits filed as activators; hit rate 2.9% among 350,000; AID 624296, 2012; also: nearly all actives have a fitted effect of over 50% in size
KB-3-1 tox = qHTS assay for MDR1-selective chemotherapeutics: Primary screen using the parental adenocarcinoma cell KB-3-1 | KB-3-1 viability, CellTiter-Glo ATP luminescence, 72 h | Potency, µM (doses to about 46.1 µM), usual class: cytotoxic | hit rate 1.4% among 400,000; also: nearly all actives have a fitted effect of over 60% in size
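Screening of KB-3-1 cells (DMEM, 10% FBS, phenol-red free) ran from lowest to highest compound concentration; after 72 h at 37 °C viability was read luminescently and curves fitted.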
Numbers stand for hits; - = inactive; ? = inconclusive; . = no result shown; [ ] = remark or other dose. Calls follow the shape of the dose curve; as a rule, active = well fitted curve in the direction sought with a large enough effect; inconclusive = small, poorly fitted or top-dose-only effect, or another doubt; inactive = no such curve, though single readings can be large; an effect the other way counts as inactive or inconclusive.

SMILES	KB-V1 cytotox	SW480 rereplic	VP16 counter	RORgamma inh	MCF10A rerep	KB-3-1 tox
O=C1c2cccc(OCC(=O)N3N=C(c4cccs4)CC3c3ccc(F)cc3)c2CCN1Cc1cccnc1 (stereo not drawn)	21µM	.	?	-	?	-
CCCCNC(=S)NNC(=O)c1csc(C)c1	-	?	-	-	-[0.0737 µM]	-
CCOC(=O)c1cc(-c2ccc(F)cc2)n(CCC(=O)Nc2ccccc2OC)c1C	-	.	.	.	.	-
O=C1CC(c2ccc(F)cc2)Cc2nc(N3CCN(c4ccccc4)CC3)ncc21 (stereo not drawn)	-	-	-	-	?	-
CCN(CC)c1ccc(/C=N/N2CCN(Cc3cccc4ccccc34)CC2)c(O)c1	16µM	-	-	-	-	-
CCSC1=NC2(CCN(C(=O)NC3CCCCC3)CC2)N=C1c1ccc(OC)cc1	-	.	.	.	.	-
COCc1[nH]nc2c1C(c1c(F)cccc1Cl)C(C#N)=C(N)O2 (stereo not drawn)	-	-	18µM	?	-	-
COC(=O)c1cc(NC(=O)Nc2cccc(Cl)c2)ccc1Cl	23µM	-	?	?	-	-
COc1cc(N)c(Cl)cc1C(=O)N[C@H]1CCN(CCCOc2ccc(F)cc2)C[C@@H]1OC	.	.	-	-	.	.
Cc1oc(-c2ccc(C(=O)Nc3ccc(F)cc3F)cc2)nc1COc1ccccc1	-	.	.	.	.	-
COc1ccccc1NC(=S)N(Cc1ccccn1)Cc1ccccc1Cl	-	-	-	-	-	-
CC(C)(C)OC(=O)NCCCC[C@H](NC(=O)c1[nH]cnc1C(=O)N[C@@H](Cc1ccccc1)C(=O)OC(C)(C)C)C(=O)OC(C)(C)C	-	-[9.22 µM]	?	7.94µM	-	?
Cn1cnc([N+](=O)[O-])c1S(=O)(=O)Oc1ccccc1	?	4.1µM	.	.	7.3µM	?
CCOc1ccc(C2CC(=O)Nc3c2c(=O)[nH]c2ncnn32)cc1 (stereo not drawn)	-	.	.	.	.	-
COc1cccc(NC(=O)/C=C/c2ccco2)c1	?	-	-	-	-	-
CCOC(=O)c1c(C)oc2ccc(N(C(C)=O)S(=O)(=O)c3c(C)cc(C)cc3C)cc12	4.11µM	.	.	.	.	23.1µM
O=C(NC(=S)Nc1ccccc1N1CCOCC1)c1ccc(-c2ccccc2F)o1	-	-	-	2.8µM	-	-
COc1cc(OC)cc(-c2nc3ccccc3c(=O)n2OC(=O)c2ccc(Br)cc2)c1	?	?	11µM	10µM	-	-
C#CCOc1ccc(C2C3=C(CC(C)(C)CC3=O)N(CC(=O)O)C3=C2C(=O)CC(C)(C)C3)cc1	?	-	-	-	?	-
CCn1c(SCC(=O)c2ccc(Cl)cc2)nnc1-c1ccoc1C	-	?	?	?	?	-
COc1ccc(OC)c(C(C)NC(=O)c2ccc(Br)cc2)c1 (stereo not drawn)	16µM	-	-	-	-	-
O=C(O)CCC(=O)c1ccc2c(c1)OCCO2	-	-	-	-	-	-
CCOC(=O)C1CCCN(C(=O)CN2C(=O)/C(=C/c3ccc(OC)cc3)Oc3ccccc32)C1 (stereo not drawn)	16.4µM	-	-	-[10 µM]	?	-
CC(=O)Cn1nnc2sc3c(c2c1=O)CCC(C(C)(C)C)C3 (stereo not drawn)	?	-	?	-	-	?
COCCNC(=S)NN=C1CCC(c2ccccc2)CC1 (stereo not drawn)	-	?	-	-	-	-
Cc1ccc2c(c1)C(c1ccccc1)N(C(=O)c1ccccc1F)CC(=O)N2 (stereo not drawn)	-	.	.	.	.	-
CC(=O)c1sc(N/N=C\c2c(O)ccc3ccccc23)nc1C	-	3.26µM	.	.	?	?
Cc1cc(C(=O)CSc2nc(N)cc(=O)[nH]2)c(C)n1-c1ccc(OC(F)F)cc1	?	-	10µM	-	-	?
COc1cc(CN2CC(=O)N(c3ccc(C)c(C)c3)C2=S)cc(OC)c1OC	16µM	?	-	-	-	?

Compound activity: PubChem BioAssay, National Center for Advancing Translational Sciences (NCATS)
